# Shown is part of a subset that was picked to be rich in the strongest signals.
# B1: SspB C123 (Streptococcus gordonii), Q54186 (protein)
# chain: MAHFHYSSLLAQPQINKEIKNEDGVDIDRTLVAKQSIGKFELKTEALTAGRPKTTSFVLVDPLPTGYKFDLDATKAASTGFDTTYDEASHTVTFKATDETLATYNADLTKPVETLHPTVVGRVLNDGATYTNNFTLTVNDAYGIKSNVVRVTTPGKPNDPDNPNNNYIKPTKVNKNKEGLNIDGKEVLAGSTNYYELTWDLDQYKGDKSSKEAIQNGFYYVDDYPEEALDVRPDLVKVADEKGNQVSGVSVQQYDSLEAAPKKVQDLLKKANITVKGAFQLFSADNPEEFYKQYVSTGTSLVITDPMTVKSEFGKTGGKYENKAYQIDFGNGYATEVVVNNVPKITPKKDVTVSLDPTSENLDGQTVQLYQTFNYRLIGGFIPQNHSEELEDYSFVDDYDQAGDQYTGNYKTFSSLNLTMKDGSVIKAGTDLTSQTTAETDATNGIVTVRFKEDFLQKISLDSPFQAETYLQMRRIAIGTFENTYVNTVNKVAYASAAALEHHHHHH
# Experiments:
# Assay in all cases: glycan array binding signal (z-score within array); higher = stronger binding
# Details in all cases: glycan notation: IUPAC condensed, linker removed
# GalNAc4S6S(b1-4)GlcNAc = target: GalNAc4S6S(b1-4)GlcNAc
# How it was run: (§1)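 Negative Z-scores can be read as non-binding. The Z-score is calculated within each array and then averaged across arrays of one protein sequence at different concentrations or buffers and across linkers. Arrays, 3228 in all, were curated from the Consortium for Functional Glycomics database and kept only where the protein sequence was available.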
# Glc(b1-4)Glc = target: Glc(b1-4)Glc
# How it was run: as §1
# GlcA(b1-3)Gal = target: GlcA(b1-3)Gal
# How it was run: as §1
# GlcA(b1-6)Gal = target: GlcA(b1-6)Gal
# How it was run: as §1
# [1] = target: GlcNAc(b1-2)Man(a1-3)[GlcNAc(b1-4)][GlcNAc(b1-2)Man(a1-6)]Man(b1-4)GlcNAc(b1-4)[Fuc(a1-6)]GlcNAc
# How it was run: as §1
# [2] = target: GlcNAc(b1-3)Gal(b1-4)GlcNAc(b1-3)Gal(b1-4)GlcNAc(b1-3)Gal(b1-4)GlcNAc(b1-2)Man(a1-3)[GlcNAc(b1-3)Gal(b1-4)GlcNAc(b1-3)Gal(b1-4)GlcNAc(b1-3)Gal(b1-4)GlcNAc(b1-2)Man(a1-6)]Man(b1-4)GlcNAc(b1-4)[Fuc(a1-6)]GlcNAc
# How it was run: as §1
# [3] = target: GlcNAc(b1-3)Gal(b1-4)GlcNAc(b1-3)[GlcNAc(b1-3)Gal(b1-4)GlcNAc(b1-3)]GalNAc
# How it was run: as §1
# GlcNAc(b1-6)GalNAc = target: GlcNAc(b1-6)GalNAc
# How it was run: as §1
# Man(a1-6)Man = target: Man(a1-6)Man
# How it was run: as §1
# [4] = target: Neu5Ac(a2-3)Gal(b1-3)GalNAc(b1-3)Gal(a1-4)Gal(b1-4)Glc
# How it was run: as §1
# [5] = target: Neu5Ac(a2-3)Gal(b1-3)GalNAc(b1-4)[Neu5Ac(a2-8)Neu5Ac(a2-3)]Gal(b1-4)Glc
# How it was run: as §1
# [6] = target: Neu5Ac(a2-3)Gal(b1-4)[Fuc(a1-3)]GlcNAc(b1-3)Gal(b1-4)[Fuc(a1-3)]GlcNAc(b1-3)Gal(b1-4)[Fuc(a1-3)]GlcNAc
# How it was run: as §1
# [7] = target: Neu5Ac(a2-3)Gal(b1-4)[Fuc(a1-3)]GlcNAc(b1-3)GalNAc
# How it was run: as §1
# [8] = target: Neu5Ac(a2-3)Gal(b1-4)[Fuc(a1-3)]GlcNAc(b1-6)[Neu5Ac(a2-3)Gal(b1-3)]GalNAc
# How it was run: as §1
# [9] = target: Neu5Ac(a2-3)Gal6S(b1-4)[Fuc(a1-3)]GlcNAc
# How it was run: as §1
# Neu5Ac(a2-6)Gal(b1-4)Glc = target: Neu5Ac(a2-6)Gal(b1-4)Glc
# How it was run: as §1
# [10] = target: Neu5Ac(a2-6)Gal(b1-4)GlcNAc(b1-2)Man(a1-6)Man(b1-4)GlcNAc(b1-4)GlcNAc
# How it was run: as §1
# [11] = target: Neu5Ac(a2-6)Gal(b1-4)GlcNAc(b1-3)Gal(b1-3)GlcNAc
# How it was run: as §1
# [12] = target: Neu5Ac(a2-6)Gal(b1-4)GlcNAc(b1-3)Gal(b1-4)GlcNAc(b1-3)Gal(b1-4)GlcNAc(b1-2)Man(a1-3)[Neu5Ac(a2-6)Gal(b1-4)GlcNAc(b1-3)Gal(b1-4)GlcNAc(b1-3)Gal(b1-4)GlcNAc(b1-2)Man(a1-6)]GalNAc
# How it was run: as §1
# [13] = target: Neu5Ac(a2-6)Gal(b1-4)GlcNAc(b1-3)Gal(b1-4)[Fuc(a1-3)]GlcNAc(b1-3)Gal(b1-4)[Fuc(a1-3)]GlcNAc
# How it was run: as §1
# [14] = target: Neu5Ac(a2-6)Gal(b1-4)GlcNAc(b1-3)[Neu5Ac(a2-6)Gal(b1-4)GlcNAc(b1-6)]GalNAc
# How it was run: as §1
# [15] = target: Neu5Ac(a2-8)Neu5Ac(a2-8)Neu5Ac(a2-3)[Gal(b1-3)GalNAc(b1-4)]Gal(b1-4)Glc
# How it was run: as §1
# [16] = target: Neu5Ac(a2-8)Neu5Gc(a2-3)Gal(b1-4)GlcNAc
# How it was run: as §1
# [17] = target: Neu5Ac9Ac(a2-3)Gal(b1-4)GlcNAc
# How it was run: as §1
# [18] = target: Neu5Ac9Ac(a2-6)Gal(b1-4)GlcNAc
# How it was run: as §1
# [19] = target: Neu5Gc(a2-8)Neu5Gc(a2-3)Gal(b1-4)GlcNAc
# How it was run: as §1
binder,measurement,setting,value
B1,glycan array binding signal (z-score),GalNAc4S6S(b1-4)GlcNAc,-0.886
same,glycan array binding signal (z-score),Glc(b1-4)Glc,-0.604
same,glycan array binding signal (z-score),GlcA(b1-3)Gal,-1.48
same,glycan array binding signal (z-score),GlcA(b1-6)Gal,3.52
same,glycan array binding signal (z-score),[1],-0.492
same,glycan array binding signal (z-score),[2],0.372
same,glycan array binding signal (z-score),[3],0.786
same,glycan array binding signal (z-score),GlcNAc(b1-6)GalNAc,-0.398
same,glycan array binding signal (z-score),Man(a1-6)Man,3.13
same,glycan array binding signal (z-score),[4],-0.945
same,glycan array binding signal (z-score),[5],-0.494
same,glycan array binding signal (z-score),[6],2.7
same,glycan array binding signal (z-score),[7],2.98
same,glycan array binding signal (z-score),[8],3.38
same,glycan array binding signal (z-score),[9],-0.28
same,glycan array binding signal (z-score),Neu5Ac(a2-6)Gal(b1-4)Glc,-0.254
same,glycan array binding signal (z-score),[10],-0.261
same,glycan array binding signal (z-score),[11],-0.017
same,glycan array binding signal (z-score),[12],3.21
same,glycan array binding signal (z-score),[13],0.632
same,glycan array binding signal (z-score),[14],-0.829
same,glycan array binding signal (z-score),[15],5.25
same,glycan array binding signal (z-score),[16],-0.198
same,glycan array binding signal (z-score),[17],-0.938
same,glycan array binding signal (z-score),[18],0.758
same,glycan array binding signal (z-score),[19],-0.249
